PP5 inh – PP5 (human) phosphatase inhibition; P53041; purified PP5c, OMFP substrate fluorescence; inhibition, % at 6.7 µM; actives 0.18% (n = 320,000); AID 1987;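 active = inhibition above the campaign's mean inhibition across all tested compounds plus 3 SD, cut at about 9.5% in these data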
PAFAH2 FP inh – PAFAH2 (human) inhibition; Q99487; recombinant PAFAH2, FP-rhodamine activity probe, fluorescence polarization; inhibition, % at 3.39 µM; actives 0.99% (n = 340,000);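 active = inhibition above the mean over all tested compounds plus 3 SD, cut at about 30% in these data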;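 also: inhibitors block probe labeling of enzyme so polarization drops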
pPAFAH inh – inhibitors of human plasma PAF acetylhydrolase (pPAFAH); Q13093; recombinant pPAFAH, FP-rhodamine probe fluorescence polarization; inhibition, % at 3.39 µM; actives 1.5% (n = 330,000);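 active = inhibition above the mean inhibition across the screen plus 3 SD, cut at about 25% in these data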;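 also: inhibitors block binding of the rhodamine activity-based probe so polarization drops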
PAFAH1B3 inh – PAFAH1B3 (human) inhibition; Q15102; recombinant PAFAH1B3, FP-rhodamine probe, fluorescence polarization; inhibition, % at 3.39 µM; actives 0.28% (n = 340,000); AID 492972;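 active = inhibition above the screen-wide average of all tested compounds plus 3 SD, cut at about 25% in these data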
Target sequence (Q15102 whole entry, looked up): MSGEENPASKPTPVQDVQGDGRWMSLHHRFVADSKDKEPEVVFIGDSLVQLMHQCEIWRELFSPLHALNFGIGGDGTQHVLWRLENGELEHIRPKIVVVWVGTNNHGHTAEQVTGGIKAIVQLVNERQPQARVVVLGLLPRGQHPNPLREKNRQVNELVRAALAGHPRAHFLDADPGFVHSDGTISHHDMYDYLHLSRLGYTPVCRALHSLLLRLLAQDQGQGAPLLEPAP
PP1 inh – PP1-alpha (human) inhibition in PP5 counter-screen; actives 0.9% (n = 320,000); inhibition, % at 6.7 µM; purified PP1alpha, OMFP fluorescence; P62136;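 active = inhibition above the mean inhibition of all tested compounds plus 3 SD, computed separately for each screening campaign, cut at about 15% in these data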
PAFAH1B2 FP inh – blocks human PAF acetylhydrolase 1b catalytic subunit 2; P68402; AID 492953; inhibition, % at 3.39 µM; actives 1.2% (n = 340,000); recombinant PAFAH1B2, FP-rhodamine activity probe, fluorescence polarization;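 active = inhibition above the mean of all tested compounds plus 3 SD, cut at about 24% in these data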
Target sequence (P68402 whole entry, looked up): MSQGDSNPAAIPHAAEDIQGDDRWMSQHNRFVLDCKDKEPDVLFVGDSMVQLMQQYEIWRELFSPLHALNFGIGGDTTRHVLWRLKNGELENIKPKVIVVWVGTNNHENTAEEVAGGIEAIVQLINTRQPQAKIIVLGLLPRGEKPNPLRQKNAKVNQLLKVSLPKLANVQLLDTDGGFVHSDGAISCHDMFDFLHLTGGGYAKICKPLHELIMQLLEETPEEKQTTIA
Of the large screens only hits and unclear results are named; the others gave an inactive call. The list is not random: actives were taken first. Their share in the collection is about 3.4%.

CN(Cc1ccccc1)C(=O)CN1CCN(S(=O)(=O)c2ccc(Cl)c(Cl)c2)CC1	PAFAH1B2 FP inh 30
Cc1cc(C)cc(OCC(=O)OCC(=O)NC2CC2)c1	pPAFAH inh 27 (no result: PP5 inh, PP1 inh)
COc1ccc(C(=O)Nc2ccc(O)c3c(=O)cc(-c4cccc(Cl)c4)oc23)cc1	none
CCc1ccc(NC(=O)COC(=O)/C=C/c2c(C)nn(C3CCS(=O)(=O)C3)c2Cl)cc1 (stereo not drawn)	none
COc1ccc(Nc2nc3ccccc3nc2NS(=O)(=O)c2cccs2)cc1	pPAFAH inh 27.1
CCCN(c1ccc(C(C)C)cc1)S(=O)(=O)c1c(C)noc1C	none
COc1ccc(S(=O)(=O)N2CCCCC2)cc1NC(=O)C1CC(=O)N(Cc2ccccc2)C1 (stereo not drawn)	none
Cc1ccc(-n2c(-c3cc(C)n(C)n3)n[nH]c2=S)cc1	none
CCOc1ccc(N2C(=O)C(c3ccccc3)=C(c3nc4ccccc4s3)C2NC(C)=O)cc1 (stereo not drawn)	pPAFAH inh 25.6
O=[N+]([O-])c1cc(Cc2ccccc2)cc(C=Nc2ccc(N3CCOCC3)cc2)c1O	pPAFAH inh 34.1, PAFAH1B2 FP inh 25.1
O=C(NNS(=O)(=O)c1ccc(Br)cc1)c1ccccc1-n1cccc1	PAFAH1B2 FP inh 29.4
O=C(CCCN1C(=O)/C(=C\c2ccccc2)SC1=S)Nc1cccc(C(=O)O)c1	none
c1ccc2c(c1)Nc1ccncc1S2	none
N#Cc1c(N)sc(=S)c2c1CCCCC2	PAFAH2 FP inh 44.8, pPAFAH inh 29.1
O=C(N[C@@H](Cc1ccccc1)C(=O)OCc1ccccc1)c1nc[nH]c1C(=O)NCc1ccccc1	pPAFAH inh 33
Cc1nn(CCCC(=O)N2CCc3ccccc3C2)c(=O)c2cc3sccc3n12	none
COc1ccc(NC(=O)c2ccccc2NS(=O)(=O)c2ccc(C)cc2)c([N+](=O)[O-])c1	none
N#CC1(C#N)CC(C=O)=C(N)C1(C#N)CC(=O)C12CC3CC(CC(C3)C1)C2 (stereo not drawn)	PAFAH1B2 FP inh 31.1
CC(C)(CNC(=O)c1cccc(NS(=O)(=O)c2ccc(Br)cc2)c1)N1CCOCC1	PAFAH1B2 FP inh 27.2
CCOC(=O)CC(=O)CSc1nnc2c(n1)[nH]c1ccccc12	none
COCc1nc(-c2ccc(-c3ccccc3)nc2OC)no1	pPAFAH inh 26.1
CCOC(=O)Cc1csc(NC(=O)c2cc(=O)c3ccccc3o2)n1	none
CCN(CC)CCOc1ccc(/C(=C(\Cl)c2ccccc2)c2ccccc2)cc1	PP1 inh 17.5
COC(=O)CSc1nnc(SCc2ccc(Cl)cc2)s1	PAFAH1B2 FP inh 30.8
O=C(OCc1nnc(-c2cccs2)o1)c1cccnc1Cl	none
COc1ccc(CCC(=O)NCCS(=O)(=O)N2CCN(c3ccccc3)CC2)cc1	none
Cc1ccc(C)c(NC(=S)NC2CC3CCCC(C2)N3CC(C)C)c1 (stereo not drawn)	none
Cc1c(Cl)cnc(NC(=O)COC(=O)CCC(=O)c2cccs2)c1Cl	none (no result: PP5 inh, pPAFAH inh, PP1 inh)
CCC(=O)Nc1c2c(nc3c1CCC3)CCCC2	none
CCOc1cc(/C=C2/NC(=O)N(CC(=O)Nc3cccc(C)c3)C2=O)ccc1OC	none
Cc1ccc(C(=O)Nc2nc(=O)n(C(=O)c3ccccc3Cl)s2)cc1	none (no result: PP5 inh, pPAFAH inh, PP1 inh)
CCCCOc1ccc(C(=O)Nc2cc(C)c(OCC(=O)N3CCOCC3)c(C)c2)cc1	none
O=C(O)CCc1ccc(S(=O)(=O)Nc2cc(C(F)(F)F)ccc2N2CCCC2)cc1	PAFAH1B2 FP inh 30 (no result: PP5 inh, pPAFAH inh, PP1 inh)
Cc1cc(-c2csc3nc[nH]c(=S)c23)cc(C)c1C	none
C#CCNC(=O)C1=C[C@@H](c2ccc(C#C)cc2)C[C@@H](OCCCCO)O1	none
O=C(/C=C/c1ccc(OCCCF)cc1)Nc1ccnc(-c2ccncc2)n1	PP1 inh 16
Cc1occc1C(=O)NNC(=O)Nc1ccc(F)cc1F	none
CCC(OC(=O)c1nsc(Cl)c1Cl)C(=O)NCc1cccs1 (stereo not drawn)	pPAFAH inh 28
COc1cc(Cl)cc(C(c2c(C(=O)O)[nH]c3ccccc23)c2c(C(=O)O)[nH]c3ccccc23)c1O	PAFAH1B2 FP inh 83.3
CC(C)CNC(=O)COC(=O)c1ccc([N+](=O)[O-])cc1Cl	pPAFAH inh 29
COc1ccc(CCNC(=O)COC(=O)c2cccs2)cc1OC	none
COc1ccc(-c2csc(NC(=O)C3CC(=O)N(c4ccc5c(c4)OCCO5)C3)n2)cc1 (stereo not drawn)	pPAFAH inh 25.0
COc1ccc(OC)c(NC(=O)COC(=O)c2ccc(-n3cnnn3)cc2)c1	none
CCOc1ccc(/C=N/NC(=O)c2cc(-c3ccco3)nc3ccccc23)cc1	none
O=C(O)c1[nH]c2ccccc2c1C(c1c(F)cccc1Cl)c1c(C(=O)O)[nH]c2ccccc12	PAFAH1B2 FP inh 48.7

Screening results from PubChem BioAssay.
